Screening results from PubChem.
Tau filament bind: binders of human tau filaments; P10636; recombinant tau filaments, thioflavin S fluorescence, 15 h; filaments grown with octadecylsulfate alongside compound; Potency, µM (doses to about 57.1 µM), without a hit: top-dose activity change, negative = inhibition; 2% of 71,000 active; AID 596;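 note: % is set by controls: 0 for no effect and ±100 for the full control effect; actives lower thioflavin S fluorescence by blocking filaments or displacing dye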
Target sequence (P10636 whole entry, looked up): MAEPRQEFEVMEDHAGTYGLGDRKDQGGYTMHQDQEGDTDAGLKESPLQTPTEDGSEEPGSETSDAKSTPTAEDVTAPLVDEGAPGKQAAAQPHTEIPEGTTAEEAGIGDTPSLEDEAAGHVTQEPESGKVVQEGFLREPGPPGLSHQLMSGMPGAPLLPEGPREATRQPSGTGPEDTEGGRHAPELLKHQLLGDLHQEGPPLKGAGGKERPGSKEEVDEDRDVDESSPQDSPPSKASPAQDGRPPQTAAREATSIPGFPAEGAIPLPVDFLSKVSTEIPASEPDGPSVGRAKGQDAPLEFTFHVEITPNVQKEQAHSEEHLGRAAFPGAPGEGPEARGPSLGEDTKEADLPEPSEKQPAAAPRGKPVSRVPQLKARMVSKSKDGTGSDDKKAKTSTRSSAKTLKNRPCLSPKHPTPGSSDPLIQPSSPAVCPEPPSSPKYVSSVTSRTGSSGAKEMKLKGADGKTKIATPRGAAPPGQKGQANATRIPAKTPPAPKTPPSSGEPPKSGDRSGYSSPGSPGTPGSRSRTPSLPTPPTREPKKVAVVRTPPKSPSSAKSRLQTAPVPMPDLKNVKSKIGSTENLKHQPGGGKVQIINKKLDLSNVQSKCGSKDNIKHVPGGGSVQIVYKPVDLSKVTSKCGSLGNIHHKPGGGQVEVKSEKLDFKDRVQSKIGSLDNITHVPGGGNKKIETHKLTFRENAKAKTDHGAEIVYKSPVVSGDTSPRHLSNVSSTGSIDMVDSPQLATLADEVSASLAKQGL
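Thioflavine S fluorescence (ex 450, em 510 nm) reports filaments formed from 1 uM human tau plus 30 uM ODS over 15 h at 37 C (10 mM HEPES pH 7.4, 100 mM NaCl, 5 mM DTT); compounds displacing dye or blocking filaments lower signal.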
CRE-bla Fsk: CRE-bla signaling modulation under forskolin stimulation; CHO CRE-bla reporter (cAMP response element driving beta-lactamase), forskolin EC10, beta-lactamase ratio; Potency, µM (series often up to 38.2 µM), for the others: top-dose activity change, negative = inhibition, usual class: activators; 2.5% of 71,000 active; AID 662; active = well fitted activation curve with a large enough effect in the signal ratio, with a control signal flat, not every such curve was filed as active; inconclusive = small, poorly fitted or top-dose-only effect, or effect the other way, or a change in a side signal; the % refers to the signal ratio; note: % of control where 0% means no effect
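AC50 values, positive or negative, reflect shifts in EC10 NKH 477-induced CRE-bla reporter activity in CHO cells. Incubation lasted 3 h at 37 °C before CCF4 substrate (2 h, room temperature) and ratiometric 460/530 nm reading.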
TSHR ag: TSH receptor (human) agonism | AID 926 | Potency, µM (doses to about 57.1 µM), for the others: at the highest dose activation, actives largely listed as activators | P16473 | 0.48% of 73,000 active | HEK293-CNG-TSHR cells (CNG channel as cAMP sensor), membrane potential dye, cAMP; active = well fitted activation curve with a large enough effect in the main read-out, with a control signal flat, not every such curve was filed as active; inconclusive = small, poorly fitted or top-dose-only effect, or a change in a side signal; inactive = no such curve, though single readings can be large or run the other way; % of control where 0% means no effect;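 note: the control signal comes from parental cells without the receptor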
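cAMP rise detected as CNG-channel membrane depolarization by fluorescent dye (emission 590 nm), 30 min after compound, following 60 min dye loading containing 100 uM RO 20-1724 at room temperature. Cells: TSHR/CNG HEK 293, with parental CNG HEK 293 as control.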
ERK AVP inh: vasopressin-driven ERK pathway inhibition; HEK293-V1b, vasopressin-stimulated pERK AlphaScreen; Potency, µM (doses to about 57.5 µM), for the others: top-dose activity, negative = inhibition, most hits filed as inhibitors; 0.99% of 72,000 active; AID 995; note: % is set by controls: 0 for no effect and ±100 for the full control effect; nearly all actives have a fitted effect of over 55% in size
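HEK293 cells stably expressing V1b receptor, preincubated 30 min at 37 °C with compound, then stimulated 5 min with 25 nM vasopressin. Phospho-ERK by AlphaScreen SureFire after 5 h RT; normalized to DMSO and vasopressin; AC50 by Hill fit.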
HEK293 cAMP ctrl: raises cAMP in parental HEK293 cells, TSHR agonist counter-screen; parental HEK293 CNG cAMP sensor, membrane potential fluorescence; Potency, µM (series often up to 57.1 µM), for the others: at the top dose activation, hits mostly activators; 2.5% of 73,000 active; AID 938; note: % of control where 0% means no effect; nearly all actives have a fitted effect of over 55% in size
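Parental HEK 293 cells stably expressing a cAMP-gated CNG channel were loaded with membrane potential dye containing 100 uM RO 20-1724 for 60 min. Compound added for 30 min; depolarization read as fluorescence intensity at 590 nm.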
* hit, by the source's call; i = inactive; ? = inconclusive; . = no result given; [ ] = dose if it differs, or a comment. Only some compounds are listed: those with a hit (about 7.4% of all), similar ones and a draw of the others. Unless noted, calls come from the whole dose curve; as a rule, active = well fitted curve in the direction sought with a large enough effect; inconclusive = small, poorly fitted or top-dose-only effect, or another doubt; inactive = no such curve, though single readings can be large; an effect the other way counts as inactive or inconclusive. Potency is the fitted concentration of half-maximal effect.

SMILES | Tau filament bind | CRE-bla Fsk | TSHR ag | ERK AVP inh | HEK293 cAMP ctrl
CN(C)CCNc1oc(-c2ccccc2F)nc1C#N | -3% | 1% | 4% | -12% | 0%
Cn1c(=O)c(-c2ccccc2)nc2cnc(Oc3ccccc3)nc21 | ? | -2% | -2% | 21% | -3%
CCCS(=O)(=O)n1nc(-c2ccc(Br)cc2)cc1N | -19% | -1% | 18% | -27% | 3%
CCCc1c(OCCCOc2ccc(OCC(=O)O)cc2)ccc(C(C)=O)c1O | 10% | 2.5µM* | -3% | -1% | 0%
COc1ccc(C(=O)N2CCN(c3ccc(C)c(C)c3)CC2)cc1OC | -6% | 12% | 45% | . | 3%
COc1ccc(-n2c(=O)c(-c3cccc(C#N)c3)nc3cnc(N4CCNCC4)nc32)cc1 | -29% | 10µM* | ? | ? | ?
CCC1Oc2ccc(C)cc2N(CC(=O)N(Cc2ccc3c(c2)OCO3)CC2CCCO2)C1=O (configuration not stated) | 0% | -1% | ? | -12% | 5µM*
COC(=O)c1[nH]c2c(c1C)C(=O)CC(c1cccs1)C2 (configuration not stated) | 20% | 4µM* | . | -29% | 16%
CCOC(=O)c1ccc(Oc2nc(NC)nc(SC)n2)cc1 | 152% | 9% | 3% | -4% | 2%
Nc1c(S(N)(=O)=O)cc(S(N)(=O)=O)cc1S(N)(=O)=O | -4%[11.4 µM] | -6%[7.6 µM] | 4%[11.4 µM] | -6%[11.5 µM] | 1%[11.4 µM]
CC1C(NC(=O)/C(=N/OC(C)(C)C(=O)O)c2csc(N)n2)C(=O)N1S(=O)(=O)O (configuration not stated) | . | . | . | 1% | .
COc1ccccc1CNc1ccnc(-c2cccc(C#N)c2)n1 | 13% | ? | 22% | 32µM* | 26%
CCc1nnc(NC(=O)CSc2nnc(-c3ccoc3C)n2-c2cccc(C)c2)s1 | 10% | ? | ? | 19% | ?
CCc1nc(SCc2cccnc2)c2c(=O)n(C)c(=O)n(C)c2n1 | 6% | 2.5µM* | 7%[11.4 µM] | . | 2%
CCOC(=O)CS(=O)(=O)c1nc(-c2ccccc2)cc(C(F)(F)F)n1 | 20µM* | ? | 10% | ? | 17%
CCOC(=O)c1cccc(NC(=O)CSc2nc3cccnc3n2C)c1 | -6% | 26% | ? | 25µM* | ?
CC12C=C(/C=C/c3ccc(Br)cc3)C(C)(C1)C(c1ccc(Br)cc1)CC2=O (configuration not stated) | . | . | 21%[11.4 µM] | 18%[11.5 µM] | 5%[11.4 µM]
CCOC(=O)c1c(NC(=O)c2ccco2)sc2c1CCCCC2 | 98% | 10µM* | 23% | 59% | 12%
COc1ccc(OC)c(NC(=O)c2cc3sccc3n2C)c1 | -9% | 11% | ? | -14% | 25µM*
Cc1c(C(=O)NCC2CCCO2)sc2nc(-c3ccc(F)cc3)cn12 (configuration not stated) | 33% | 13µM* | ? | . | ?
Cc1ccc(-c2nnc(N3CCOCC3)c3ccccc23)cc1S(=O)(=O)NCC1CCCO1 (configuration not stated) | -8% | 3.2µM* | 9% | -7% | -5%
CCn1c2ccccc2c2nnc(SCc3ccc(C(=O)OC)o3)nc21 | 32µM* | 2µM* | ? | -9% | ?
Cn1c(=O)[nH]c(=O)c2c1nc(CN1CCN(c3cccc(Cl)c3)CC1)n2CCc1ccccc1 | -4% | 13µM* | ? | 9% | ?
c1ccc(CCc2cccnc2)nc1 | -1%[11.4 µM] | 9%[7.6 µM] | 0%[11.4 µM] | 3%[11.5 µM] | 4%[11.4 µM]
CCOC(=O)N1CCN(c2cc(NCCC(=O)O)c3c4c(onc24)-c2ccccc2C3=O)CC1 | 13µM* | ? | -18% | 17% | -16%
SMILES | Tau filament bind | CRE-bla Fsk | TSHR ag | ERK AVP inh | HEK293 cAMP ctrl
C=C1c2c(Cl)ccc(O)c2C(O)=C2C(=O)[C@@]3(O)C(O)=C(C(N)=O)C(=O)[C@@H](N(C)C)[C@@H]3[C@@H](O)[C@H]12 | 10%[25.6 µM] | -8%[17.1 µM] | -13%[25.6 µM] | -3%[25.7 µM] | -6%[25.6 µM]
COc1cccc(NC(=O)CSc2nnc(-c3cc(-c4ccccn4)nc4ccccc34)o2)c1 | 25µM* | ? | -8% | -9% | -3%
Cc1cc(C)c(C#N)c(SCC(=O)c2cccs2)n1 | 2.5µM* | ? | ? | 22% | ?
C[C@@H](N)/C(N)=N/O | 7%[11.4 µM] | 10%[7.6 µM] | -2%[11.4 µM] | 0%[11.5 µM] | 2%[11.4 µM]
NC(CCC(=O)N[C@@H](CS)C(=O)NCC(=O)O)C(=O)O (some centres not stated) | . | . | . | -8% | .
O=C(NCc1ccco1)C(c1cccs1)N(C(=O)Cc1cccs1)c1ccccc1 (configuration not stated) | -4% | -22% | ? | 5% | 13µM*
COC(c1ccccc1Br)C(C)/C=C/CCO (configuration not stated) | . | . | -4%[11.4 µM] | 16%[11.5 µM] | -2%[11.4 µM]
O=C(O)C(Sc1ccc(Cl)cc1)Sc1ccc(Cl)cc1 | 0%[11.4 µM] | -1%[7.6 µM] | 10%[11.4 µM] | 14%[11.5 µM] | 23%[11.4 µM]
CCCn1c(N2CCN(CC(=O)c3c(C)n(C)c4ccccc34)CC2)nc2c1c(=O)[nH]c(=O)n2C | 28% | 7.9µM* | 13% | ? | 5%
Cc1cc(C)n(CCc2nc(-c3cc4ccccc4o3)cs2)n1 | -4% | ? | ? | ? | 16µM*
COC(=O)[C@@]1(Cc2ccc(OC)cc2)[C@H]2c3cc(C(=O)N4CCCC4)n(Cc4ccc(S(C)(=O)=O)cc4)c3C[C@H]2CN1C(=O)c1ccccc1 | 4% | -16% | ? | -3% | 20µM*
CCN1C(=O)[C@H]2[C@H]3[C@H](O)[C@H](O)C/C(=N/O[C@@H](C)c4cn([C@H]5COC[C@H]5O)nn4)[C@@H]3CC[C@@H]2C1=O | . | . | 7%[11.4 µM] | -10%[11.5 µM] | -6%[11.4 µM]
CN(CCc1ccc(Cl)c(Cl)c1)CCN1CCCC1 | 34% | -17% | . | -2% | 29%
CS(=O)(=O)N1CCC[C@@]2(CCN(c3ccccn3)C2)C1 | 4% | 1% | 3% | -16% | 2%
COc1ccc(-c2cc(C(F)F)n3ncc(C(=O)N4CCN(C(=O)c5ccco5)CC4)c3n2)cc1 | -14% | 16µM* | . | -20% | 6%
COc1ccc(C(=O)[C@H]2[C@H]3[C@@H](C(=O)[C@@H]4OC[C@H]3O4)[C@H]3C=Cc4ccccc4N32)c(OC)c1 | -18% | -21% | -4% | . | 8%
O=C(CN1C(=O)c2ccccc2C1=O)[C@@H](O)CN1C(=O)c2ccccc2C1=O | 5%[11.4 µM] | -1%[7.6 µM] | 4%[11.4 µM] | -9%[11.5 µM] | -7%[11.4 µM]
CC(C)OC(=O)CSc1nc2cccnc2n1C1CCCCC1 | -1% | ? | ? | 20% | 16µM*
Cc1c(Cl)c(S(N)(=O)=O)cc(S(N)(=O)=O)c1NC(=O)c1ccc(Cl)cc1 | -3%[11.4 µM] | -13%[7.6 µM] | 3%[11.4 µM] | -4%[11.5 µM] | 6%[11.4 µM]
O=C(CCCn1c(=O)[nH]c2ccccc2c1=O)N1CCN(c2ccccn2)CC1 | -3% | 6% | -4% | -10% | 0%
CCCn1nnnc1SCC(=O)NCc1cccs1 | -13% | 1% | 6% | 0% | 1%
S=C(c1ccc(-c2ccccc2Cl)o1)N1CCOCC1 | 16µM* | 28% | . | 25µM* | 21%
O=C(c1ccc(-n2c(=O)c(=O)[nH]c3ccccc32)cc1)N1CCCN(Cc2ccccc2)CC1 | . | . | -1% | . | -1%
Nc1cccc2cc(S(=O)(=O)Nc3ccc(C(=O)O)cc3)ccc12 | 14%[11.4 µM] | 6%[7.6 µM] | 4%[11.4 µM] | -19%[11.5 µM] | 4%[11.4 µM]
